For eight molecules, growth results are on record in PubChem BioAssay (NCI).

The panel holds about 83,000 compounds, 20% with a hit somewhere; the sample as a whole holds those more often.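 Single-dose data. Exposure time 48 hours. Values below 10 considered active.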 A number with no mark means an inactive call. Active and inactive are the calls of the source.

Experiment in all cases: NCI-60 one-dose screen, 48 h (100 = growth as untreated, 0 = no growth, -100 = all killed)
Holding throughout (conditions): 10 µM unless noted

For experiment [1], the system named is HCT-15 colon.
In experiment [2] the test system is HT29 colon.
Experiment [3] relates to SNB-19 CNS.
Experiment [4] has as its system U251 CNS.
Experiment [5] concerns PC-3 prostate.
Experiment [6] deals with SK-MEL-5 melanoma.
Experiment [7] relates to UACC-62 melanoma.
The subject of experiment [8] is LOX IMVI melanoma.
The subject of experiment [9] is SK-MEL-28 melanoma.
For experiment [10], the system named is SK-MEL-2 melanoma.
The subject of experiment [11] is EKVX NSCLC.
Experiment [12] has as its system SN12C renal.
Experiment [13] deals with UO-31 renal.
For experiment [14], the system named is TK-10 renal.
For experiment [15], the system named is ACHN renal.
Experiment [16] relates to CAKI-1 renal.
The subject of experiment [17] is A498 renal.
In experiment [18] the test system is CCRF-CEM leukemia.
The test system of experiment [19] is MOLT-4 leukemia.

Consider `O=C(O)c1cn(C2CC2)c2cc(N3CCN(Cc4nc5c(cnn5-c5ccc([N+](=O)[O-])cc5)c(=O)[nH]4)CC3)c(F)cc2c1=O`, for which the growth is 102% in experiment [1]; 102% in experiment [2]; 106% in [3]; 106% in experiment [4]; 93.9% in [5]; 99% in experiment [6]. Besides, the growth in experiment [7] was 86.6%; in experiment [8], 101%; in [9], 106%; in experiment [10] it was 120%; in experiment [11], 93.4%; in experiment [12], 95.2%. The growth was 71.8% in [13]; 122% in experiment [14]; 103% in experiment [15]; 94.8% in experiment [16]; 101% in experiment [17]; 99% in experiment [18]. Further, the growth in experiment [19] was 99.4%.
Consider `COc1ccc(/C=C/C(=O)c2ccc(NC(=O)c3cc4cc5ccccc5nc4s3)cc2)cc1OC`, for which the growth in [1] is 104%; in experiment [2], 101%; in experiment [3], 98.8%; in [4] it was 103%; in experiment [5], 94.4%; in [6], 93.5%. The growth in experiment [7] is 96.9%; in [8], 94%; in experiment [9], 105%; in experiment [10], 103%; in experiment [11], 94.6%; in experiment [12] it was 98.1%. Also, the growth in [13] was 88.5%; in [14] it was 126%; in experiment [15], 102%; in experiment [16], 98%; in experiment [17], 83.1%; in [18], 104%. In experiment [19], the growth is 114%.
Turning to `Nc1nc2ccc(-c3nc4ccc5[nH]ncc5c4c4c3CCC4)cc2s1`, the growth in experiment [1] is 11.3%; in [2], 8.06% (active); in experiment [3] it was 42.6%; in experiment [4], 33.9%; in experiment [5], 23.1%; in experiment [6] it was 1.24% (active). Moreover, the growth is -46.2% (active) in experiment [7]; 19.6% in experiment [8]; 44.5% in experiment [9]; 21.5% in experiment [10]; 19.4% in experiment [11]; 28.4% in [12]. For the same molecule, the growth is 14.7% in experiment [13]; 22.3% in experiment [14]; 17.7% in experiment [15]; 1.07% (active) in experiment [16]; -9.59% (active) in experiment [17]; 17.3% in experiment [18]. In addition, the growth in experiment [19] is 18.5%.
On to `O=C(Nc1nc(-c2ccccc2)cc(-c2ccc(Cl)cc2)n1)c1ccncc1`, for which the growth in [1] is 104%; in experiment [2], 96.8%; in experiment [3], 90.3%; in [4], 93%; in experiment [5] it was 91.4%; in experiment [6] it was 102%. Besides, the growth was 86.9% in experiment [7]; 115% in [9]; 98.8% in experiment [10]; 82.3% in experiment [11]; 104% in experiment [12]; 70.8% in experiment [13]. Also, the growth in experiment [14] was 107%; in [15], 97.4%; in experiment [16] it was 77.7%; in [17] it was 71.5%; in [18] it was 98.3%; in experiment [19] it was 93%.
With `CC[C@@H](C)OC(=O)c1nn(C(C)=O)c2ccccc12`, the growth is 89.9% in experiment [1]; 107% in [2]; 100% in experiment [3]; 99.4% in experiment [4]; 103% in experiment [5]; 94.1% in [6]. Besides, the growth was 99.2% in experiment [7]; 95.6% in experiment [8]; 114% in [9]; 107% in experiment [10]; 101% in [11]; 102% in experiment [12]. The growth was 105% in experiment [14]; 108% in experiment [15]; 97.8% in experiment [16]; 99.2% in experiment [17]; 103% in [18]; 123% in [19].
As to `Nc1c(C(=O)Nc2cccc3c2OCCO3)sc2nc3c(cc12)CN(Cc1ccccc1)CC3`, the growth in [1] is 42.5%; in [2], 35.3%; in experiment [3], 60.4%; in experiment [4], 56.9%; in experiment [5], 55.1%; in [6], 60.8%. In addition, the growth in experiment [7] was 49.3%; in experiment [9], 75.4%; in experiment [10] it was 56.2%; in experiment [12], 87.2%; in experiment [13] it was 60.4%; in experiment [14] it was 96.8%. In addition, the growth in experiment [15] is 77.2%; in [16] it was 55.3%; in experiment [17] it was 37.9%; in experiment [18], 36.3%; in [19], 52.5%.
As to `CC(C)C1=C[C@@]23CC[C@@H]4[C@](C)(CCC[C@@]4(C)C(=O)OCC#CCN4CCCC4)[C@H]2C[C@@H]1[C@H]1C(=O)OC(=O)[C@H]13`, the growth is 90.6% in experiment [1]; 90.7% in experiment [2]; 97.4% in experiment [3]; 100% in experiment [4]; 77.8% in experiment [5]; 91.3% in experiment [6]. Besides, the growth in [7] was 82.1%; in experiment [8], 89.1%; in experiment [9] it was 101%; in experiment [10] it was 97.1%; in [11] it was 86.4%; in experiment [12], 93.2%. Further, the growth was 78.3% in experiment [13]; 101% in experiment [14]; 95.9% in [15]; 83.6% in experiment [16]; 78.5% in experiment [17]; 85.7% in experiment [18]. Further, the growth in experiment [19] was 93.9%.
As for `COc1ccc(/C=C2\CN(C(=O)CCN3CCC(=NO)CC3)C/C(=C\c3ccc(OC)cc3)C2=O)cc1`, the growth in experiment [1] is -12.8% (active); in [2], -48.2% (active); in experiment [3], 8.36% (active); in [4], -46.2% (active); in [5] it was 12.1%; in experiment [6], -55.7% (active). Besides, the growth is -70.2% (active) in experiment [7]; -91.8% (active) in experiment [8]; -30.5% (active) in [9]; 89.4% in experiment [10]; 28% in [11]; -52% (active) in [12]. In addition, the growth in experiment [13] was -87.7% (active); in [14] it was 21.5%; in [15], -41.7% (active); in [16], 11.3%; in [17], 36.1%; in experiment [18] it was 0.63% (active). Besides, in [19], the growth was 0.493% (active).
